HEK cytotox = HEK 293 cell cytotoxicity. HEK 293 viability, ATP luminescence (CellTiter-Glo), 48-72 h. Potency, µM (series often up to 115 µM), inactives show at the top dose activity change, negative = cytotoxicity, hits mostly inhibitors. 6.6% of 94,000 active. AID 1345083; further: on the % scale 0 is the no-effect control and ±100 the full control effect; nearly all actives have a fitted effect of over 60% in size
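Pintool-delivered compounds were incubated with HEK 293 cells (250 cells/well) at 37 degree Celsius for 48 or 72 hr. ATP-dependent luminescence (CellTiter-Glo) then reported remaining viable cells.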
NIH3T3 tox = NIH 3T3 cell cytotoxicity; NIH 3T3 viability, CellTiter-Glo ATP luminescence, 48-72 h; Potency, µM (highest dose often 96.7 µM), inactives show at the highest dose activity change, negative = cytotoxicity, most hits filed as inhibitors; 4.3% of 94,000 active; AID 1345082; further: on the % scale 0 is the no-effect control and ±100 the full control effect; nearly all actives have a fitted effect of over 55% in size
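Cytotoxicity was measured by CellTiter-Glo ATP luminescence after 48 or 72 h compound exposure at 37 °C. Mouse NIH 3T3 fibroblasts were seeded at 400 cells/well and dosed by 23 nL pin transfer.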
GPT2 inhibitor = GPT2 alanine aminotransferase inhibition | Q8TD30 | Recombinant GPT2, coupled pyruvate oxidase/HRP Amplex Red fluorescence | Potency, µM (highest dose often 57.7 µM), without a hit: at the highest dose activity change, negative = inhibition, actives largely listed as inhibitors | 0.25% of 100,000 active | AID 1671188; further: on the % scale 0 is the no-effect control and ±100 the full control effect; nearly all actives have a fitted effect of over 60% in size
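Inhibition is scored from Amplex Red fluorescence generated when pyruvate oxidase and HRP act on pyruvate released by GPT2. Reactions contain 10ng/uL enzyme, 250uM a-KG and 2mM L-alanine and run 30 min at room temperature.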
Luciferase inh = inhibitors of firefly (Photinus pyralis) luciferase; P08659; purified P. pyralis luciferase, luminescence, biochemical; Potency, µM (doses to about 115 µM), usual class: inhibitors; 2.5% of 76,000 active; further: on the % scale 0 is the no-effect control and ±100 the full control effect; nearly all actives have a fitted effect of over 65% in size
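Inhibitors were tested against purified firefly luciferase in a biochemical, low-substrate format (both substrates at 10uM) and luminescence measured with a CCD imager.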
hNpr1 antagonist = blocks ANP-stimulated signaling of human Npr1 receptor. P16066. HEK293 hNpr1 GloSensor cGMP, ANP-stimulated luminescence. Potency, µM (doses to about 46.3 µM), inactives show top-dose activity change, negative = inhibition, most hits filed as inhibitors. 1.6% of 76,000 active; calls by dose curve; further: on the % scale 0 is the no-effect control and ±100 the full control effect; nearly all actives have a fitted effect of over 60% in size
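Compound pre-incubated 30 min at room temperature on GloSensor-loaded HEK293 cells stably carrying hNpr1 and the pGS-40F cGMP biosensor. Stimulation uses hNppA at 0.1 nM final; luminescence is taken at baseline and 20 min post-agonist.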
Npr1 antag conf = confirmation of human Npr1 natriuretic peptide receptor antagonists | HEK293 hNpr1 cGMP GloSensor luminescence, ANP-stimulated | 76% of 1,400 active | shares compounds with hNpr1 antagonist | Potency, µM (doses to about 57.6 µM), inactives show top-dose activity change, negative = inhibition, usual class: inhibitors; calls by dose curve; further: nearly all actives have a fitted effect of over 70% in size
NPR2 antag = selectivity test of Npr1 antagonists against human Npr2 | shares compounds with hNpr1 antagonist | HEK293 hNpr2 GloSensor cGMP luminescence, CNP-stimulated | Potency, µM (top dose mostly 57.6 µM), for the others: at the top dose activity change, negative = inhibition, actives largely listed as inhibitors | 67% of 1,400 active; calls by dose curve; further: nearly all actives have a fitted effect of over 70% in size
FLuc counter = counter-screen for Npr1 antagonists: firefly luciferase inhibitors; Potency, µM (doses to about 57.6 µM), for the others: at the top dose activity change, negative = inhibition, actives largely listed as inhibitors; purified FLuc enzyme, luminescence, Km substrate; shares compounds with hNpr1 antagonist; AID 1347047; 0.7% of 1,400 active; further: 0% is about no effect
GloSensor ctrl = control cell line activity, Npr1 antagonist counter-screen | shares compounds with hNpr1 antagonist | HEK293 GloSensor cGMP, SNP-stimulated, luminescence | Potency, µM (series often up to 57.6 µM), inactives show at the highest dose activity change, negative = inhibition, most hits filed as inhibitors | 69% of 1,400 active | AID 1347051; calls by dose curve; further: on the % scale 0 is the no-effect control and ±100 the full control effect; nearly all actives have a fitted effect of over 70% in size
Active calls of the source: *; i = inactive; u = inconclusive; x = not tested or not shown; [ ] = another dose, or the depositor's remark. In the library only some 10% were active in any assay of this set; here they are far more common. Unless noted, the call rests on the fitted dose curve; in most records, active means well fitted curve in the direction sought with a large enough effect; inconclusive means small, poorly fitted or top-dose-only effect, or another doubt; inactive means no such curve, though single readings can be large; an effect the other way counts as inactive or inconclusive. Potency means the concentration at half of the fitted maximal effect.

SMILES | HEK cytotox | NIH3T3 tox | GPT2 inhibitor | Luciferase inh | hNpr1 antagonist | Npr1 antag conf | NPR2 antag | FLuc counter | GloSensor ctrl
CCOc1ccccc1N1CCN(C(=O)CCn2ccn3nc4c(c3c2=O)CCCC4)CC1 | -16.6% | -20.2% | i | i | u | u | u | 1.2% | -2.0%
Cc1cc(CNC(=O)c2ccc3c(c2)n(CC2CC2)c(=O)n3C2CCCCC2)on1 | -21.7% | u | -5.2% | i | 5.62µM* | 13.7µM* | 4.85µM* | -2.4% | -6.2%
COc1ccc2cc(C3CN(C(=O)c4cc(C(C)=O)n[nH]4)CCO3)ccc2c1 (centres undefined) | u | u | 0.8% | u | u | x | x | x | x
O=C(CCC1CCCN(S(=O)(=O)c2cccc(F)c2)C1)NCC1CC1 (centres undefined) | -30.7% | -24.2% | u | i | -29.7% | x | x | x | x
COc1ccc(Nc2ccnc(N3CCC(C(=O)N4CCCCC4)CC3)n2)cc1 | u | u | 1.6% | x | x | x | x | x | x
COc1cccc(-c2noc(CC3CCN(C(=O)COc4cccc(C)c4)CC3)n2)c1 | u | u | 0.4% | i | 20µM* | u | 30.6µM* | 1.7% | 38.5µM*
Cn1ccc(NC(=O)c2ccc3c(c2)NC(C)(CCCCc2ccccc2)CO3)n1 (centres undefined) | 44.7µM* | 39.8µM* | i | i | 10µM* | 14µM* | 19.8µM* | 0.8%[86.2 µM] | 12.5µM*
O=C(OC[C@H]1O[C@@H](Oc2ccccc2CO)[C@H](O)[C@@H](O)[C@@H]1O)c1ccccc1 | x | x | i | x | x | x | x | x | x
COc1ccc(-c2noc(CC3CCN(C(=O)Cc4ccccc4OC)CC3)n2)cc1 | u | u | -14.4% | i | u | 21.7µM* | 19.3µM* | 3.2% | 21.7µM*
N#Cc1ccc(CN2CCC3(CC2)CC(c2cccnc2)=NO3)cc1 | 79.4µM* | -20.1%[138 µM] | i | i | 22.4µM* | 19.8µM* | 22.2µM* | 0.6%[86.2 µM] | 17.7µM*
O=C(Nc1ccc(F)c(Cl)c1)C1CCc2sc(C(=O)N3CCOCC3)cc2C1 (centres undefined) | 28.2µM* | u | i | i | 8.91µM* | 10.9µM* | 12.2µM* | 3.9% | 9.68µM*
COc1ccccc1CNC(=O)C1CCc2ncc(-c3ccsc3)n2C1 (centres undefined) | u | -14.1% | -6.8% | i | -20.7% | u | -28.5% | -0.1% | 11.5%
O=C1c2c(nc(CNCc3cccc(Cl)c3)n2Cc2ccccc2)NCCN1CCOc1ccccc1 | u | u | 1.0% | i | -28.8% | u | u | 1.9% | u
Cc1ccc(OCC(=O)N2CCC(CCOc3ccc(F)cc3)C2)cc1 (centres undefined) | u | u | -5.7% | i | -18.8% | x | x | x | x
COc1ccc(CC(=O)N2CCC(Cc3nc(-c4ccccc4)no3)CC2)cc1 | 14.1µM* | 11.2µM* | i | i | 7.08µM* | 9.68µM* | 12.2µM* | -0.3% | 10.9µM*
